HEK293 cAMP ctrl = raises cAMP in parental HEK293 cells, TSHR agonist counter-screen. parental HEK293 CNG cAMP sensor, membrane potential fluorescence. Potency, µM (highest dose often 57.1 µM), usual class: activators. 73,000 tested, 2.5% active. AID 938; also: nearly all actives have a fitted effect of over 55% in size
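Parental HEK 293 cells stably expressing a cAMP-gated CNG channel were loaded with membrane potential dye containing 100 uM RO 20-1724 for 60 min. Compound added for 30 min; depolarization read as fluorescence intensity at 590 nm.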
TSHR agonist = TSH receptor (human) agonism; Potency, µM (top dose mostly 57.1 µM), actives largely listed as activators; HEK293-CNG-TSHR cells (CNG channel as cAMP sensor), membrane potential dye, cAMP; 73,000 tested, 0.48% active; P16473; active = well fitted activation curve with a large enough effect in the main read-out, with a control signal flat, not every such curve was filed as active; inconclusive = small, poorly fitted or top-dose-only effect, or a change in a side signal; inactive = no such curve, though single readings can be large or run the other way; reference of the percent scale not stated here;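 also: the control signal comes from parental cells without the receptor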
Target sequence (P16473 whole entry, looked up): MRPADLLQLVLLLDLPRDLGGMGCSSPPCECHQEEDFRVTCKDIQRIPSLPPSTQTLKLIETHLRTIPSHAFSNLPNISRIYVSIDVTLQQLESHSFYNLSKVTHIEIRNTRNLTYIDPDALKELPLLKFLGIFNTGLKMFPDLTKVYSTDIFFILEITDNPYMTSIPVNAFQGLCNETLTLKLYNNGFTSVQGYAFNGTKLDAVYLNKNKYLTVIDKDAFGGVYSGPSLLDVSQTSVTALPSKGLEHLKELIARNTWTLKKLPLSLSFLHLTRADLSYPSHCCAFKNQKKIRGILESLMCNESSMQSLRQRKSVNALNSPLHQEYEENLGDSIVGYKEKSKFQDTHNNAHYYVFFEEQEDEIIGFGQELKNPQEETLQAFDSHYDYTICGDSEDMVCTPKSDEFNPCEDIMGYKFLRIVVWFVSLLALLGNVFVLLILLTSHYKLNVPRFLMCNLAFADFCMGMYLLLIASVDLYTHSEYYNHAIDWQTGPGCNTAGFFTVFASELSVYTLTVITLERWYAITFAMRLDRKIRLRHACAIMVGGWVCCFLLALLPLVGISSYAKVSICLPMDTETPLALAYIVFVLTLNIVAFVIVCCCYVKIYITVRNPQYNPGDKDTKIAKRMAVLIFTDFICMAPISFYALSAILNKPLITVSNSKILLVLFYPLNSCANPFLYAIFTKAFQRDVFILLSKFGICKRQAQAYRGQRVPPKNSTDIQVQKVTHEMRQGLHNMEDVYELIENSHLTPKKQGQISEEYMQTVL
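HEK 293 cells stably expressing TSHR and a cAMP-gated CNG channel; parental CNG-only cells as counterscreen. Cells preloaded 60 min with membrane potential dye plus 100 uM RO 20-1724, then compound 30 min; fluorescence read at 590 nm.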
GBA activity = modulators of human glucocerebrosidase. AID 360. P04062. Potency, µM. 48,000 tested, 1.1% active. purified enzyme, resorufin glucoside fluorescence (screen aimed at inhibitors), 20 min; in the data active = potency below about 15 µM; inconclusive = mostly about 16 µM to 33 µM;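 also: the screen sought inhibitors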
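Wild-type enzyme at 0.2 nM final in 50mM citric acid/KH2PO4, 10mM sodium taurocholate, 0.01% tween-20, pH 5.9, with resorufin beta-D-glucopyranoside at 30 uM final. Compounds titrated, 20 min at RT, red fluorescence read; AC50 from titration.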
Bst PK mod = modulators of Bacillus stearothermophilus pyruvate kinase. purified pyruvate kinase, luminescence ATP production; ribose 5-phosphate activator present at AC10. Potency, µM. 51,000 tested, 1.2% active. AID 361; in the data active = potency below about 11 µM; inconclusive = mostly about 12 µM to 25 µM;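 the screen sought inhibitors and activators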
parental cAMP = counter-screen for TSH receptor agonists: cAMP in parental HEK293 cells; shares compounds with TSHR agonist; parental HEK293 CNG biosensor, cAMP membrane potential fluorescence; activity change, negative = inhibition, % at 32.9 µM; 150 tested, under 10 active; AID 953
A number is an active result; i = inactive; ? = inconclusive; nt = no result shown; [ ] = remark or other dose. Only some compounds are listed: those with a hit (about 4% of all), similar ones and a draw of the others. Unless noted, calls follow the shape of the dose curve; as a rule, active = well fitted curve in the direction sought with a large enough effect; inconclusive = small, poorly fitted or top-dose-only effect, or another doubt; inactive = no such curve, though single readings can be large; an effect the other way counts as inactive or inconclusive.

SMILES	HEK293 cAMP ctrl	TSHR agonist	GBA activity	Bst PK mod	others
CN(C)c1ccc(Cc2ccc(N(C)C)cc2)cc1	i	?	nt	nt
CN1CC[C@@]2(CCCN(C(=O)Oc3ccccc3)C2)C1	i	i	nt	nt
CCN[C@]1(c2cccs2)CCCCC1=O	i	5.01µM	nt	nt
COc1ccc(C(=O)c2c(C)n(CCN3CCOCC3)c3cc(I)ccc23)cc1	6.31µM	?	nt	nt
C=CCN1CC[C@]23c4c5ccc(O)c4O[C@@H]2C(=O)CC[C@@]3(O)[C@H]1C5	i	i	nt	nt
CC(C)NC[C@H](O)c1ccc(N)c(C#N)c1	0.005µM	?	nt	nt
C/C=C1\C[C@H](C)[C@](O)(CO)C(=O)OCC2=CCN3CC[C@@H](OC1=O)[C@@H]23	i	i	nt	nt
O=C(O)CN1CCN(CC(=O)O)CC(=O)[O][Hg][O]C(=O)C1	i[11.4 µM]	i[11.4 µM]	nt	nt
CN(C)c1ccc(CN2CC=C(c3ccc(F)cc3)CC2)cc1	i	i	nt	nt	parental cAMP=i
CN(C(=O)c1ccco1)C1(c2ccccc2Cl)CCCCC1=O (stereo unspecified)	20µM	?	i	i
Cc1c(C(=O)c2ccc3ccccc3c2)c2cccc3c2n1[C@H](CN1CCOCC1)CO3	i	i	nt	nt
COC(=O)c1cn(CCOc2ccccc2)c2ccccc12	20µM	?	nt	i
O=C(c1ccccc1)c1cn(CC(=O)N2CCCC2)c2ccccc12	i	i	nt	nt
CN1[C@@H]2CC[C@H]1CC(O[C@@H](c1ccccc1)c1ccccc1N)C2 (stereo partly specified)	i	i	nt	nt
CCOc1ccc(-c2cc(C(=O)N3CCC4(CC3)OCCO4)c3ccccc3n2)cc1	i	i[11.4 µM]	nt	0.71
CC(C)C(=O)c1cn(Cc2ccccc2C#N)c2ccccc12	25.1µM	?	i	i
COc1ccc2c(c1)c(C(=O)CN1CCN(C)CC1)c(C)n2Cc1ccccc1	?	?	nt	i
ClC1=C(Cl)C2(Cl)C3C4CC(C5OC45)C3C1(Cl)C2(Cl)Cl (stereo unspecified)	i	25.1µM	nt	nt
C(=C/c1ccccc1)/CN1CCN(CCOC(c2ccccc2)c2ccccc2)CC1	i	31.6µM	nt	nt
CC(=O)[C@@H]1CC[C@H]2[C@H]3CC[C@H]4C[C@@H](O)CC[C@]4(C)[C@@H]3CC[C@]12C	i	i	nt	nt
O=C(Oc1ccccc1)N1CCC[C@@]2(CCN(Cc3cc(C(F)(F)F)cc(C(F)(F)F)c3)C2)C1	15.8µM	?	nt	nt
ClC1=C(Cl)C2(Cl)C3C4C=CC(C4)C3C1(Cl)C2(Cl)Cl (stereo unspecified)	i	i	nt	nt
CC(C)C[C@H](NP(=O)(O)O[C@@H]1O[C@@H](C)[C@@H](O)[C@@H](O)[C@H]1O)C(=O)N[C@@H](Cc1c[nH]c2ccccc12)C(=O)O	i	i	nt	nt
CC(Cl)CCl (stereo unspecified)	i	i	nt	nt
O=P(c1ccccc1)(c1ccccc1)N1CC2(CC2)CC(O)(c2ccccc2)C1 (stereo unspecified)	0.794µM	?	nt	nt
SMILES	HEK293 cAMP ctrl	TSHR agonist	GBA activity	Bst PK mod	others
N[C@]1(C(=O)O)CC[C@@H](C(=O)O)C1	i	nt	nt	nt
O=c1[nH]c(=O)n(Cc2ccco2)c(O)c1C=NC1CC1	i	nt	i	i	parental cAMP=i
CNC[C@H](O)c1ccc(O)cc1	i	i	nt	nt
Cn1c(C(=O)N2CCC3(CC2)OCCO3)cc2c(=O)n(C)c3ccccc3c21	i	nt	i	i
COc1cc2c(C(=O)N3CCN(C)CC3)c(C)n(C)c2cc1Br	20µM	?	i	i
CN1[C@@H]2CC[C@H]1CC(OC(c1ccc(F)cc1)c1ccc(F)cc1)C2 (stereo partly specified)	31.6µM	?	nt	nt
O=C1C[C@@H]2OCC=C3CN4CC[C@]56c7ccccc7N1[C@H]5[C@@H]2[C@H]3C[C@@H]46	i	i	nt	nt
CC(=O)c1c(O)n(C)c(=S)n(-c2ccccc2)c1=O	1µM	?	i	i
CCNC(=O)[C@@H]1O[C@@H](n2cnc3c(N)ncnc32)[C@@H](O)[C@H]1O	0.159µM	?	nt	nt
O=C1N[C@@]2(CN3CCC2CC3)C(=O)N1CN(Cc1ccccc1)c1ccccc1	i[11.4 µM]	i[11.4 µM]	nt	nt
Cc1c(C(=O)c2cccc3ccccc23)c2cccc3c2n1[C@H](CN1CCOCC1)CO3	i	nt	nt	nt
N#CCCCC[N+]12CN3CN(CN(C3)C1)C2	i[11.4 µM]	i[11.4 µM]	nt	nt
CN1CC[C@@]2(CCCN(C(=O)c3ccco3)C2)C1	i	i	nt	nt
O=C1OCCN1P(=O)(c1ccccc1)c1ccccc1	i	i	nt	nt
CCCn1c(C)c(C(=O)c2cccc3ccccc23)c2ccccc21	12.6µM	?	nt	nt
C[C@H](c1ccccc1)N1CCN([C@@H](C)c2ccccc2)CC1	i[11.4 µM]	i[11.4 µM]	nt	nt
N#Cc1ccc(CN2CCCC3(CCN(C(=O)Oc4ccccc4)CC3)C2)cc1	15.8µM	?	nt	nt
CCn1nc(-c2cccs2)nc2c(=O)n(C)c(=O)nc1-2	3.16µM	?	i	i

Screening results as filed in PubChem BioAssay.
